# Where “and” joins values, the source holds several entries; their conditions need not be identical. Equal values may be shown once. Calls of active or inactive are those of the source. Rule as the data show it, unless noted: active = inhibition above about 80%; inactive = the rest.
# Columns and labels:
# [1] = viability rescue of complex I mutant cybrids, primary screen, cell-based, galactose medium, ATP luminescence (AID 1645843;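 active = z-score of at least 1.8 in each of two replicates, scored against plate mean and spread of sample wells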;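 also: positive z means more ATP and so rescue of galactose-driven cybrid death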); details: complex I mutant cybrid cells, 72 h, stronger effect = higher value
# [2] = LFS_MB_P medulloblastoma growth inhibition, cell-based, chromothripsis tumors, cisplatin or BGB combos (AID 1671449); details: LFS_MB_P medulloblastoma cells;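 also: cells exposed for 96 hours; 0% = vehicle DMSO and 100% = killing by high DMSO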
# [3] = HDN33 neuroblastoma growth inhibition, cell-based, chromothripsis tumors, cisplatin or BGB combos (AID 1671450); details: HDN33 neuroblastoma cells, stronger effect = higher value;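 also: cells exposed to compound for four days; 0% = vehicle DMSO and 100% = cell killing by high DMSO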
# [4] = ICB984 medulloblastoma cell growth inhibition, synergistic combos for chromothripsis tumors, cisplatin or BGB combos (AID 1671451; call rule not given here;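 also: cells exposed for 96 hours before readout; 0% = vehicle DMSO and 100% = killing by high DMSO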); details: ICB984 medulloblastoma cells, drug combinations, stronger effect = higher value
# [5] = LFS_MB_1R medulloblastoma cell growth inhibition, synergistic combos for chromothripsis tumors, cisplatin or BGB combos (AID 1671452); details: LFS_MB_1R medulloblastoma cells, stronger effect = higher value;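 also: cells exposed for 96 hours before readout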
# [6] = HTB85 osteosarcoma cell growth inhibition, synergistic combos for chromothripsis tumors, BGB or cisplatin IC20 combos (AID 1671453); details: HTB85 osteosarcoma cells, drug combinations, stronger effect = higher value;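 also: cells exposed for 96 hours before readout; 0% = vehicle DMSO and 100% = high DMSO killing control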
# [7] = CRL2098 osteosarcoma cell growth inhibition, synergistic combos for chromothripsis tumors, BGB or cisplatin IC20 combos (AID 1671454); details: CRL2098 osteosarcoma cells, drug combinations, stronger effect = higher value;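 also: cells exposed for 96 h before readout; 0% = vehicle DMSO and 100% = killing by high DMSO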
# [8] = HD-MB03 medulloblastoma cell growth inhibition, synergistic combos for chromothripsis tumors, BGB or cisplatin IC20 combos (AID 1671455; in the data active = inhibition above about 83%;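 also: 0% = vehicle DMSO and 100% = high DMSO as cytotoxic control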); details: HD-MB03 medulloblastoma cells, stronger effect = higher value
# [9] = UWB1.289 ovarian carcinoma cell growth inhibition, synergistic combos for chromothripsis tumors, BGB or cisplatin combos (AID 1671456); details: UWB1.289 ovarian carcinoma cells, stronger effect = higher value;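 also: cells exposed to compound for four days; 0% = vehicle DMSO and 100% = killing by high DMSO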
# [10] = LFS_MB_2R medulloblastoma cell growth inhibition, synergistic combos for chromothripsis tumors, cisplatin combos (AID 1671457); details: LFS_MB_2R medulloblastoma cells, stronger effect = higher value;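 also: cells exposed to compound for four days before readout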
# [11] = MDA-MB-436 breast carcinoma cell growth inhibition, synergistic combos for chromothripsis tumors, BGB or cisplatin combos (AID 1671458; call rule not given here;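 also: cells exposed for 96 hours; 0% = vehicle DMSO and 100% = killing by high DMSO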); details: MDA-MB-436 breast carcinoma growth inhibition, drug combinations, stronger effect = higher value
# [12] = UWB1.289_BRCA1 ovarian cancer growth, cell-based, BGB or cisplatin combinations (AID 1671459); details: UWB1.289 BRCA1 ovarian carcinoma, drug combinations, stronger effect = higher value
# [13] = human astrocyte viability loss, single and combined drugs, cytotoxicity control for chromothriptic childhood tumor combination screen, cell-based, BGB or cisplatin IC20 combos (AID 1671460); details: Human astrocytes, drug combinations, stronger effect = higher value;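 also: cells exposed to compounds for 96 hours before viability readout; 0% = vehicle and 100% = killing control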
# [14] = growth inhibition of BT084 medulloblastoma cells, cell-based, ICGC_MB145, cisplatin and BGB IC40 combos (AID 1671461); details: drug combinations, stronger effect = higher value;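 also: cells exposed to drugs for 96 hours; 0% = vehicle DMSO and 100% = high DMSO full killing control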
# [15] = growth inhibition of RCMB18 medulloblastoma cells, cell-based, cisplatin and BGB IC40 combos (AID 1671462); details: stronger effect = higher value;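 also: cells exposed to compound for four days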
# [16] = growth inhibition of CRL1545 osteosarcoma cells, cell-based, cisplatin and BGB IC20 combos (AID 1671464); details: stronger effect = higher value;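 also: cells exposed to compound for 96 hours before readout; 0% = vehicle DMSO and 100% = high DMSO killing control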
# [17] = measured here: combination with BGB IC40, at 0.05 µM
# [18] = measured here: with BGB IC20 combination, at 0.5 µM
# [19] = measured here: with cisplatin IC20 combination, at 0.5 µM
# [20] = measured here: combination with cisplatin, at 0.5 µM
# [21] = measured here: combination with cisplatin, at 5 µM
compound,measurement,setting,value
CCCOC1CCCN(C2CCN(c3ccc(F)c(F)c3)CC2)C1 (configuration not stated),z-score,[1],-0.725 (inactive)
CCCCC(CC)CN1CCC(n2cc(CNC)nn2)CC1 (configuration not stated),z-score,[1],1 (inactive)
CCc1nc(C)ccc1OCC(=O)N1CCc2[nH]nc(C3CCC3)c2C1,z-score,[1],-0.6 (inactive)
CN(C)CCNC(=O)c1cccn2c(=O)c3cc4ccccc4cc3nc12,inhibition,"[2]; at 0.5 µM, stronger effect = higher value",-18% (inactive) and -22.8% (inactive)
same,inhibition,"[2]; measured here: combination with BGB IC20, at 0.005 µM",-22.4% and -7.9%
same,inhibition,"[2]; measured here: combination with BGB IC40, at 0.005 µM",-33.3% and -28%
same,inhibition,[2]; [17],-30.9% and 0.948%
same,inhibition,"[2]; measured here: combination with cisplatin, at 0.5 µM, stronger effect = higher value",-27.4% and -25.4%
same,inhibition,"[2]; measured here: combination with cisplatin, at 5 µM, stronger effect = higher value",25.9% and 73.9%
same,inhibition,"[3]; BGB combo, at 5 µM",58.1% and 71.8%
same,inhibition,[3]; at 0.5 µM,4.02% (inactive) and 16.5% (inactive)
same,inhibition,"[3]; cisplatin combo, at 5 µM",63.6% and 83.1%
same,inhibition,[3]; [18],-3.52% and 15.5%
same,inhibition,[3]; [19],5.98% and 5.66%
same,inhibition,"[3]; single agent, at 5 µM",67.9% and 86.2%
same,inhibition,"[4]; BGB IC20 combo, at 0.005 µM",-2.65% and -7.73%
same,inhibition,"[4]; BGB IC40 combo, at 0.005 µM",-19% and -46.8%
same,inhibition,"[4]; BGB IC40 combo, at 0.05 µM",29.2% and 25.5%
same,inhibition,[4]; at 0.5 µM,-22.7% (inactive) and -19.3% (inactive)
same,inhibition,"[4]; cisplatin combo, at 0.05 µM",25.8% and 22.5%
same,inhibition,"[4]; cisplatin combo, at 0.5 µM",-35.6% and -11.2%
same,inhibition,"[4]; cisplatin combo, at 5 µM",-26.2% and -47.1%
same,inhibition,"[4]; measured here: 5 uM single agent, at 5 µM",-15.3% and -26.1%
same,inhibition,[5]; at 0.5 µM,-22.6% (inactive) and -0.28% (inactive)
same,inhibition,[5]; [17],-22.9% and -35.5%
same,inhibition,[5]; [20],-29.9% and 26.6%
same,inhibition,[5]; [21],66.5% and 90.2%
same,inhibition,[6]; at 0.5 µM,-6.94% (inactive) and -9.64% (inactive)
same,inhibition,"[6]; measured here: with BGB IC20, at 0.5 µM",10% and -19.8%
same,inhibition,"[6]; measured here: with BGB IC20, at 5 µM",24.9% and 50.6%
same,inhibition,"[6]; measured here: with cisplatin IC20, at 0.5 µM",-22.5% and -20.8%
same,inhibition,"[6]; measured here: with cisplatin IC20, at 5 µM",24% and 36.1%
same,inhibition,"[6]; single agent, at 5 µM",45.2% and 66.6%
same,inhibition,[7]; at 0.5 µM,2.28% (inactive) and -30.7% (inactive)
same,inhibition,"[7]; measured here: combination with BGB at IC20, at 0.5 µM",-26.7% and 2.29%
same,inhibition,"[7]; measured here: combination with cisplatin at IC20, at 0.5 µM",7.69% and -23.9%
same,inhibition,[8]; at 0.5 µM,0.57% (inactive) and 18.1% (inactive)
same,inhibition,"[8]; measured here: combo with BGB at IC20, at 0.5 µM",5% and 20.5%
same,inhibition,"[8]; measured here: combo with cisplatin at IC20, at 0.5 µM",-3.84% and 18.8%
same,inhibition,[9]; at 0.5 µM,10.9% (inactive) and 15.8% (inactive)
same,inhibition,"[9]; measured here: inhibition with BGB combination, at 0.05 µM",-15.6% and -22%
same,inhibition,"[9]; measured here: inhibition with cisplatin combination, at 0.05 µM",-3.25% and -14.4%
same,inhibition,[10]; at 0.5 µM,-28.9% (inactive) and -23.7% (inactive)
same,inhibition,[10]; [20],-34.7% and -23.8%
same,inhibition,[10]; [21],-8.3% and 23.4%
same,inhibition,[11]; at 0.5 µM,-19.8% (inactive) and -0.82% (inactive)
same,inhibition,"[11]; measured here: BGB combination, at 0.5 µM",-29.6% and -21.4%
same,inhibition,"[11]; measured here: BGB combination, at 5 µM",5.41% and 28.4%
same,inhibition,"[11]; measured here: cisplatin combination, at 0.5 µM",-39.6% and -3.6%
same,inhibition,"[11]; measured here: cisplatin combination, at 5 µM",-6.72% and 54.3%
same,inhibition,"[12]; BGB combination, concentration series, at 5 µM",35.7% and 58.1%
same,inhibition,[12]; at 0.5 µM,9.64% (inactive) and 20.1% (inactive)
same,inhibition,"[12]; cisplatin combination, concentration series, at 5 µM",60% and 77.2%
same,inhibition,[13]; at 0.5 µM,16.8% (inactive) and 32.4% (inactive)
same,inhibition,"[13]; measured here: combo with BGB IC20, at 0.5 µM",18.7% and 31.3%
same,inhibition,"[13]; measured here: combo with cisplatin IC20, at 0.5 µM",0.257% and 17.6%
same,inhibition,[14]; at 0.5 µM,-10% (inactive) and -13.6% (inactive)
same,inhibition,"[14]; cisplatin combination, at 0.5 µM",-8.31% and -7.28%
same,inhibition,"[14]; cisplatin combination, at 5 µM",-110% and 45.2%
same,inhibition,"[14]; measured here: BGB IC40 combination 0.05 uM, at 0.05 µM",-36.7% and -32.1%
same,inhibition,"[14]; single agent, at 5 µM",-53.7% and -33.8%
same,inhibition,[15]; at 0.5 µM,-4.43% (inactive) and -8.03% (inactive)
same,inhibition,"[15]; cisplatin combo, at 5 µM",24.5% and 56.4%
same,inhibition,"[15]; measured here: BGB IC40 combination, at 0.05 µM",-9.99% and -6.24%
same,inhibition,[15]; [20],-30.6% and 30.2%
same,inhibition,"[15]; single agent, at 5 µM",-2.75% and -32%
same,inhibition,[16]; at 0.5 µM,6.65% (inactive) and -6.99% (inactive)
same,inhibition,[16]; [18],19.7% and -21.2%
same,inhibition,[16]; [19],-1.47% and 0.101%
same,inhibition,"[16]; single agent, at 0.05 µM",-9.51% and -11.2%
same,inhibition,"[16]; single agent, at 5 µM",37.2% and 93.5%
CCc1noc(CN(C(=O)c2ccccc2-n2cccn2)C(C)C)n1,z-score,[1],-0.655 (inactive)

# — PubChem BioAssay
